About 8,200 (2.3%) of roughly 360,000 compounds were called active. No stated cut-off is given here; in the data, active means inhibition above about 27%; inactive means the rest. Only a selection was taken, and actives are over-represented in it overall.
Target: Fructose-bisphosphate aldolase (Mycobacterium tuberculosis (strain ATCC 25618 / H37Rv)) (UniProt P9WQA3)
Experiment: Mtb FBA enzyme inhibitors, primary screen, biochemical, fluorescence, strain H37Rv (AID 588726);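 further: 0% = vehicle and 100% = reference inhibitor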
Details: purified M. tuberculosis FBA, fluorescence read-out, at 1 µM, hits give high values

Sequence of Fructose-bisphosphate aldolase (Mycobacterium tuberculosis (strain ATCC 25618 / H37Rv)) (P9WQA3 whole entry, looked up): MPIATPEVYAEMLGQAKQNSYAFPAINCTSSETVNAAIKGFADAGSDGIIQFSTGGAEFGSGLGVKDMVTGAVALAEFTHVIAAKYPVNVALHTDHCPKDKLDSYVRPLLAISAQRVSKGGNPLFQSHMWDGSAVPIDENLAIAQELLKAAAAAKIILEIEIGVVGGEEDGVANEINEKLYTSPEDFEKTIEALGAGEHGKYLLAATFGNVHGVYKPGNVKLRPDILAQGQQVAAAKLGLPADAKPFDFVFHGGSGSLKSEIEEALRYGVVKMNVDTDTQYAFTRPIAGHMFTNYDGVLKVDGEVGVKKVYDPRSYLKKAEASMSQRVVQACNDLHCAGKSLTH

Row | Compound | inhibition
1 | CN(CCc1ccccn1)C1CCCN(S(=O)(=O)c2ccccc2Cl)C1 (stereo not drawn) | -1.97% (inactive)
2 | CCOC(=O)N1CCN(C(=O)c2ccc3c(c2)N(Cc2ccc(C)cc2)CCS3)CC1 | 7.61% (inactive)
3 | Cc1cc(=O)[nH]c(SCc2ccc(Cl)cc2)n1 | 0.44% (inactive)
4 | CC(C)(C)C(=O)CSc1ccc(S(=O)(=O)N2CCCC2)cn1 | 1.92% (inactive)
5 | COc1cc(C2NC(=O)NC(c3ccccc3)=C2C(C)=O)c(Br)cc1OCC(N)=O (stereo not drawn) | 1.26% (inactive)
6 | O=C1c2ccccc2C(c2nc3ccccc3[nH]2)N1c1ccccc1 (stereo not drawn) | 0.93% (inactive)
7 | CC(C)C(=O)Nc1oc(-c2ccccc2)cc1C#N | 1.2% (inactive)
8 | Cc1cccc(C(=O)Nc2ccc3c(c2)C(=O)N(CC(C)C)C3=O)c1 | 8.31% (inactive)
9 | O=C(C1CCCO1)N1CCC(c2nc3ccccc3[nH]2)CC1 (stereo not drawn) | -0.87% (inactive)
10 | CC1C2Cn3c(nc4ccccc43)C1N(C)O2 (stereo not drawn) | -1.64% (inactive)
11 | CSc1cccc(NC(=O)C2CCCN2S(=O)(=O)c2ccc3c(c2)CCC(=O)N3)c1 (stereo not drawn) | 1.45% (inactive)
12 | CC(Oc1ccc2c(-c3ccccc3)cc(=O)oc2c1)C(=O)NC(Cc1c[nH]c2ccccc12)C(=O)O (stereo not drawn) | -3.79% (inactive)
13 | COc1cccc(C(=O)OCc2cc(=O)oc3c(C)c(C)ccc23)c1OC | 2.59% (inactive)
14 | CN1C(C(=O)NCC2CC2)CC2Cn3c(nc4ccccc43)C21 (stereo not drawn) | -0.07% (inactive)
15 | Cc1cccc(CCNC(=O)Cn2ncc3c([nH]c4ccc(C)cc43)c2=O)c1 | 1.24% (inactive)
16 | Cc1ccc2nc(/C(C#N)=C\c3ccc(OC(=O)c4cccs4)cc3)[nH]c2c1 | 36.1% (active)
17 | CCCc1nc2oc3c(=O)[nH]cnc3c2c2c1COC(C)(C)C2 | 40.7% (active)
18 | CCCn1c(=O)c(-c2ccccc2)c(O)c2ccccc21 | 35.6% (active)
19 | COc1cc(Cn2c3ccc(NC(=O)CC(C)c4ccccc4)cc3c(=O)n2C)ccc1F (stereo not drawn) | 146% (active)
20 | CCC(O)C1CCN(Cc2cn(-c3ccc(OC)cc3)nc2-c2cccc(F)c2)CC1 (stereo not drawn) | 23.7% (inactive)
21 | Clc1ccc(C=NC23CN4CN(CN(C4)C2)C3)cc1 | 1.62% (inactive)
22 | Cc1sc2nc(SCCO)n(-c3ccccc3)c(=O)c2c1C | 1.67% (inactive)

Row | Compound | inhibition
23 | CC(=O)Nc1ccc(Oc2ccc3c(c2)C(=O)NC3=O)cc1 | 2.21% (inactive)
24 | FC(F)(F)c1ccc(-c2cccc3c2C2CC3CCN2Cc2ccccc2)cc1 (stereo not drawn) | 4.42% (inactive)
25 | CCOC(=O)C1CCCN(C(=O)c2ccc(CS(=O)(=O)c3ccc(Br)cc3)o2)C1 (stereo not drawn) | 1.86% (inactive)
26 | CC(=O)Nc1ccc(S(=O)(=O)Nc2cc(C)cn(Cc3ccc(C)cc3)c2=O)cc1 | -0.45% (inactive)
27 | O=C1CCc2cc(S(=O)(=O)Nc3ccc(C(F)(F)F)cc3)cc3c2N1CC3 | 6.49% (inactive)
28 | CC(C)(C)c1ccc(C(=O)NCC(=O)OCN2C(=O)c3ccccc3C2=O)cc1 | -0.24% (inactive)
29 | O=C1C2N=NN(CC(=O)N3N=C(c4cccc5ccccc45)CC3c3ccccc3)C2C(=O)N1c1ccccc1 (stereo not drawn) | 11.2% (inactive)
30 | COc1ccc(C(=O)N2CCCN(C)CC2)c(OC)c1 | 1.38% (inactive)
31 | O=C(CN(C(=O)CNC(=O)c1cccs1)c1cccc(F)c1)NC1CCCCC1 | -0.45% (inactive)
32 | CS(=O)(=O)N(CC(O)Cn1c2ccccc2c2ccccc21)c1cccc2ccccc12 (stereo not drawn) | -2.35% (inactive)
33 | COc1cccc(NC(=O)C2(C)CCN2Cc2ccccc2Cl)c1 (stereo not drawn) | 3.88% (inactive)
34 | CC(=O)N1CCN(S(=O)(=O)c2c(F)cc(F)c(Cl)c2F)CC1 | -0.88% (inactive)
35 | C=CCn1c(COc2ccc(F)cc2)nnc1SCC(=O)Nc1cccc(S(N)(=O)=O)c1 | 0.32% (inactive)
36 | COc1ccccc1C(=O)Nc1ccc(OCc2nnc3c4ccccc4c(C)nn23)cc1 | 1.57% (inactive)
37 | Cc1cccc(C(=O)N2CCC(c3nc4ccccc4s3)CC2)c1 | -2.02% (inactive)
38 | O=C(CSc1nnc(-c2ccncc2)n1C1CCCCC1)Nc1ccccc1 | -1.22% (inactive)
39 | COc1ccccc1-c1oc2ccccc2c1C#CCCCCO | 30.8% (active)
40 | CN(C)Cc1c(O)ccc2occ(C(O)c3ccccc3)c12 (stereo not drawn) | 6.31% (inactive)
41 | COc1ccc2[nH]c3c(c2c1)CCN[C@H]3C | 0.12% (inactive)
42 | Cc1cccc2c1-c1sc(C(=O)NCCCN3CCc4ccccc4C3)cc1CO2 | 90.4% (active)
43 | Cc1cc(C)n(-c2nc(O)cc(=O)[nH]2)n1 | -2.32% (inactive)
44 | O=C1NC(c2cc3c(cc2Cl)OCO3)Oc2ccccc21 (stereo not drawn) | 0.96% (inactive)

Row | Compound | inhibition
45 | Cc1ccc2nc(-c3ccc(Br)cc3)cn2c1 | 4.66% (inactive)
46 | CCCCc1cc(=O)oc2cc(C)cc(OCc3nn[nH]n3)c12 | 183% (active)
47 | CCOC(=O)c1sc(/N=C/Nc2nc(C)c(C(=O)OCC)s2)nc1C | 2.19% (inactive)
48 | COc1ccc2c(c1)OC(O)(C(F)(F)C(F)F)CC2=O (stereo not drawn) | -0.78% (inactive)
49 | CC1=CC=CC2=N/C(=N\S(=O)(=O)c3ccc(F)cc3F)c3ccccc3CN12 | 1.29% (inactive)
50 | CN(Cc1ccccc1)C(=O)C1CCCN(c2ncnc3c2nc2n3CCCCC2)C1 (stereo not drawn) | 0.44% (inactive)
51 | CCOc1ccccc1C1CC(c2ccccc2)Nc2nc(N)nn21 (stereo not drawn) | 35.6% (active)
52 | COCC1CCCN(Cc2cn[nH]c2-c2cc3ccccc3o2)C1 (stereo not drawn) | 0.03% (inactive)
53 | CN(C)CCNC(=O)c1ccc(Cl)c2cc3ccccc3nc12 | 9.35% (inactive)
54 | Cc1ccc2c(CN3CCN(S(=O)(=O)c4ccccc4C(F)(F)F)CC3)cc(=O)oc2c1 | 2.71% (inactive)
55 | COc1ccc(C2C(C#N)=C(N)N(c3ncn[nH]3)C3=C2C(=O)CCC3)cc1 (stereo not drawn) | 3.59% (inactive)
56 | Cc1nc2ccccc2n1CC(O)c1ccccc1 (stereo not drawn) | -0.66% (inactive)
57 | COc1ccc(CCN2C(=O)CC(N3CCC(C(N)=O)CC3)C2=O)cc1OC (stereo not drawn) | -1.48% (inactive)
58 | COc1ccc(C2CC(c3cccs3)Nc3nnnn32)cc1 (stereo not drawn) | 2.13% (inactive)
59 | C[C@H](CO)N1C[C@H](C)[C@@H](CN(C)S(=O)(=O)c2ccc(F)cc2)OCc2cnnn2CCCC1=O | -1.18% (inactive)
60 | COc1ccc2cc(CCl)c(Cl)nc2c1 | 0.58% (inactive)
61 | O=c1[nH]c(=O)n(Cc2ccco2)c2c1C(C(F)(F)F)(C(F)(F)F)N=C(c1ccco1)N2 | 1.76% (inactive)
62 | NC(=O)CSc1nnc(-c2cccc(S(=O)(=O)N3CCOCC3)c2)o1 | -1.59% (inactive)
63 | O=C(COC(=O)/C=C/c1ccc(Cl)cc1)NC1CCS(=O)(=O)C1 (stereo not drawn) | -2.05% (inactive)
64 | Cc1ccc2nc(NCCCNC(=O)c3cnccn3)c(C#N)cc2c1 | 22.9% (inactive)
65 | CCCCC(NS(=O)(=O)c1ccc(C)cc1)C(=O)Oc1ccc2c3c(c(=O)oc2c1)CCC3 (stereo not drawn) | 61.7% (active)
66 | O=C(CN1CCN(C(=O)C2CCCO2)CC1)Nc1c(Cl)cccc1Cl (stereo not drawn) | -2.38% (inactive)

Row | Compound | inhibition
67 | Cc1nc2nc(SCC(=O)Nc3cccc(F)c3)[nH]c2cc1Br | -2.16% (inactive)
68 | CCCn1nc2cc(C(=O)NCc3ccccc3)ccc2c1OCC | 57.5% (active)
69 | Cc1cc(-c2cccs2)nc(-n2cccc2)n1 | 2.52% (inactive)
70 | O=C(OCC(=O)N(CCc1ccccc1)Cc1ccccc1)c1ccccc1[N+](=O)[O-] | -2.21% (inactive)
71 | CN(C)c1nc(-c2cccnc2)nc(-c2ccc(Cl)cc2)c1C#N | -3.84% (inactive)
72 | COc1cc2c(cc1OC)C(C(C)C)=NC(C)(C)C2 | 140% (active)
73 | Cc1cc(=O)oc2cc(OC(C)C(=O)NCCc3ccc(S(N)(=O)=O)cc3)ccc12 (stereo not drawn) | 20.4% (inactive)
74 | Cc1ccc(NC(=O)CN(C)C(=O)COC(=O)c2nccnc2N)cc1 | 88.8% (active)
75 | COCCC(=O)Nc1ccc2c(c1)CN(C(=O)CCOC)CC2 | 2.39% (inactive)
76 | Cc1nc(N2CCOCC2)c2c(C)c(C(=O)Nc3ccc(C(F)(F)F)cc3)sc2n1 | 2.82% (inactive)
77 | CCN(CC)C(=O)C1=C(C)N(Cc2ccc(F)cc2)C(=O)C(CC(=O)NC2CCCC2)C1 (stereo not drawn) | -1.29% (inactive)
78 | O=S(=O)(c1ccccc1)c1nc(-c2ccccc2)oc1NCCCN1CCOCC1 | -3.13% (inactive)
79 | Cc1ccc2c(cnn2C(=O)CCC(=O)NC2CCCC2)c1 | 2.86% (inactive)
80 | CN(CCc1ccccn1)C(=O)CCC1CCCN(Cc2ccccc2OC(F)F)C1 (stereo not drawn) | 5.01% (inactive)
81 | CC1CCCCN1CCCNC(=O)Cn1ncc2c([nH]c3ccccc32)c1=O (stereo not drawn) | 12% (inactive)
82 | CCc1ccc(C(=O)NN=C2CCCCCC2)s1 | 2.93% (inactive)
83 | Cc1cc(C)cc(NC(=O)N2CCC(NC(=O)c3ccc(F)cc3)CC2)c1 | -6.06% (inactive)
84 | CCN(c1ccccc1)S(=O)(=O)c1ccc(NC(=O)C(C)(C)C)cc1 | 0.11% (inactive)
85 | Cc1onc(-c2ccc(Cl)cc2)c1-c1ccnn1S(=O)(=O)c1ccc(Cl)cc1 | -3.96% (inactive)
86 | COc1ccc(-c2cc(C)nc3nc(N)nn23)cc1 | 124% (active)
87 | O=C(Nc1cccc2ccccc12)NC1CC1 | 9.02% (inactive)
88 | O=C(NN1C(=O)C2C3C=CC(C3)C2C1=O)c1ccco1 (stereo not drawn) | 8.04% (inactive)

— PubChem BioAssay AID588726 (The Scripps Research Institute Molecular Screening Center, 2011)
